{"source": "PubChem BioAssay AID1508600", "about": "(Functional Genomics Laboratory (NCATS/FGL), 2020)", "note": "The campaign covered roughly 53,000 sequences. About 3,700 (7%) were called active. The sample as a whole holds a higher share of actives than the screen did. Unmarked numbers belong to inactive results.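 Rule for the calls: active = gene knockdowns whose robust z-score for IL-1 alpha signal is at least 2 or at most -2, so actives lie on both sides; inactive = the rest.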"}
{"assay": "Components of the Cytosolic LPS Sensing Pathway: Gene Identification via Genome-wide siRNA Screen;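 note: robust z of the log signal after scaling to non-targeting control siRNA wells of the plate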", "conditions": "RAW264.7 macrophages, IL-1a HTRF, actives lie on both sides, screened at 100 nM (by protocol), cells primed 5 h with Pam3CSK4 first", "method_in_brief": "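Mouse macrophage line RAW264.7 is transfected with siRNA (100 nM final), grown 48h, primed with TLR ligand Pam3CSK4 5 h and given intracellular LipidA 24 h. IL-1a in supernatant is read by HTRF and viability by luminescence.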"}
{"sequence": "CCAAAAAGUUCAGUGUAAUTT against Rad9b", "z-score": -1.09}
{"sequence": "GGGACAUGAGUAACUGAUGTT against Dhx8", "z-score": -0.908}
{"sequence": "GGAACUGGGUUCAUCCACATT against Snrpb2", "z-score": "-2.02 (active)"}
{"sequence": "CGAGAGUCUAACCAAGUACTT against Arhgdib", "z-score": -1.89}
{"sequence": "GGUCACUCGGUUCACAAAATT against Bid", "z-score": -0.731}
{"sequence": "GGUCGCUACAAGAUGACUUTT against Hapln4", "z-score": 0.289}
{"sequence": "GGCAUCACACAGGAGAAAATT against Ppp1r16b", "z-score": -0.391}
{"sequence": "GGAUCUCUGGGUCUGAAAATT against Ccz1", "z-score": 0.606}
{"sequence": "GCUACCGUGGGCGAUGUAATT against Dbi", "z-score": -0.37}
{"sequence": "GGAGCAUCAUUUUAACACUTT against Tubd1", "z-score": 0.925}
{"sequence": "GGAUCCAUGCUGUCAGUGGTT against Sftpa1", "z-score": "2.17 (active)"}
{"sequence": "GGUUGAAACGAGUUUUGAATT against Zbtb5", "z-score": 0.00556}
{"sequence": "CCGAGUAUAUCUAUAAUAGTT against Ear14", "z-score": -0.607}
{"sequence": "GGACAAGUCGAAGAGUGAGTT against Ing1", "z-score": "-2.26 (active)"}
{"sequence": "GGAGUCAACUUGUGAGGGUTT against Lrp8", "z-score": -0.48}
{"sequence": "CCGUUCUGGCACAGAACAGTT against A830005F24Rik", "z-score": 1.41}
{"sequence": "GGUGCAACACUCUCUAUUUTT against Afap1l1", "z-score": 0.963}
{"sequence": "CCAGGACCUUAUCAGGUUUTT against Idh2", "z-score": "2.44 (active)"}
{"sequence": "GCCAUAUAAUUUGACAGAGTT against Tarm1", "z-score": -0.0405}
{"sequence": "GCAAGAAGUAUUUUCAGUATT against Galnt4", "z-score": 1.34}
{"sequence": "CCGGAGUUAUACCGUAAGATT against Plaur", "z-score": -0.671}
{"sequence": "GGGUUGCUUCAACUUUUAGTT against Mpp1", "z-score": -0.346}
{"sequence": "GGGUUCACGAAAGAGUAAATT against Clcn5", "z-score": -1.21}
{"sequence": "GGAGAGUGAUGAACAGAUGTT against Pctp", "z-score": "2.21 (active)"}
{"sequence": "GCUCAGACAAGAAUUGCUATT against Specc1", "z-score": -0.612}
{"sequence": "GCUUUGUUGCCCUACUACCTT against Pacrg", "z-score": "-2.26 (active)"}
{"sequence": "GGAGCAGUUGUGUUUAACATT against Psg17", "z-score": 0.596}
{"sequence": "GCAUUAAUUGCUUCUCUUATT against Nup155", "z-score": "-2.35 (active)"}
{"sequence": "CCCUAACUCUGUUAAUGCATT against Casp14", "z-score": -0.627}
{"sequence": "GGCAGUAGCCAGAAGGCAUTT against Rnf215", "z-score": 0.373}
{"sequence": "CGACUUUGGACAAAAAUUGTT against Kdm2a", "z-score": 0.638}
{"sequence": "GGAUGCACUGAGGAACUCATT against Atg101", "z-score": -0.573}
{"sequence": "GCUUUUUACAGGAUAUACATT against Zfp644", "z-score": -0.143}
{"sequence": "GCGAUGAUAAGUGCCUGGUTT against Stk31", "z-score": -1.58}
{"sequence": "GGAAGUUAUUGCCAGCGAGTT against Fbxo5", "z-score": -0.418}
{"sequence": "GCAAAACCAUUUCGAAACATT against Slc41a3", "z-score": 0.363}
{"sequence": "CCUCGUGUUACUUUUACCCTT against Olfr13", "z-score": -1.51}
{"sequence": "GGACAAUGAGAUUCUUCUCTT against Mptx1", "z-score": -1.58}
{"sequence": "GCAUGCCCGUAAUCAAGUGTT against Racgap1", "z-score": 0.104}
{"sequence": "GGGUUGGAUAGAAUAUUGUTT against Xk", "z-score": 1.4}
{"sequence": "GGGAAUACGGAACCUUCUUTT against Olfr683", "z-score": "2.04 (active)"}
{"sequence": "CCGGAAGAGCUUGCUUUAUTT against Sgpp2", "z-score": 1.19}
{"sequence": "CGAUGUAAGGAAAGAAAGGTT against Cd14", "z-score": -1.47}
{"sequence": "CCGUUUUUGUGGUUCAGUGTT against Plxdc1", "z-score": 0.0355}
{"sequence": "GGAAAAAUGGUCUGUAAAATT against Adck2", "z-score": 0.508}
{"sequence": "GCGAAGUCAUCAAAUUUUCTT against Abcb11", "z-score": 0.622}
{"sequence": "GGUCACCAAGCAACACAAUTT against Fen1", "z-score": "2.56 (active)"}
{"sequence": "GGGCGAUAUUAUGAGCAACTT against Atp1b2", "z-score": "3.78 (active)"}
{"sequence": "GGCCACUGACCAUGAAGAATT against Gata2", "z-score": -0.289}
{"sequence": "CGUAUUAUCUGAGUGAACATT against Fth1", "z-score": -0.974}
{"sequence": "GGAAGAGAUGAAGAAAAUGTT against Cetn1", "z-score": -1.01}
{"sequence": "CGGGACCUUGUUGAUAACUTT against Tmem130", "z-score": 0.811}
{"sequence": "GCAUGAAUUCAAAUUGCCATT against Adgrl4", "z-score": -0.981}
{"sequence": "GGUUGUUCAUGAGCCGAACTT against Rpl18", "z-score": -0.0641}
{"sequence": "GCAAGUGAAAUCCAAACAGTT against Nabp1", "z-score": -1.54}
{"sequence": "GCUCAACUUCUGAAUUAUATT against Enpep", "z-score": "2.64 (active)"}
{"sequence": "GGGCUCCUGAGCCUCUUAATT against Sprr1a", "z-score": "2.29 (active)"}
{"sequence": "UGCCUGUAAACCAACAAGGTT against Prb1", "z-score": "-2.04 (active)"}
{"sequence": "CCGUCGUGGGUGAUAUCAUTT against 2310022A10Rik", "z-score": -0.0389}
{"sequence": "GGGCGGAGCAUUUUUCUUGTT against Ube2d2b", "z-score": 0.483}
{"sequence": "GGUGUCUGAUUCUAACAUATT against Catsper4", "z-score": 0.589}
{"sequence": "GUGUAUGCGCUGAUCCUAUTT against 1700020N01Rik", "z-score": 0.181}
{"sequence": "CCUGAUUGACGACAGUAAGTT against Mcrs1", "z-score": 0.519}
{"sequence": "GGAAAGCUUGAAUGUUGAGTT against Mup3", "z-score": 1.44}
{"sequence": "GGGCAAAAGUACUUUGACUTT against Ensa", "z-score": "2.2 (active)"}
{"sequence": "GCAGCUAUUGAGCAUGGUGTT against Atp6v1g3", "z-score": "-2.16 (active)"}
{"sequence": "GGGUGUUGAUGUCAUUGUGTT against Dbn1", "z-score": 1.51}
{"sequence": "GCCCGCAUUCUUAUUCGAUTT against Tmem64", "z-score": -1.13}
{"sequence": "GCCUCUUUAUAAUAUAAGGTT against Pcgf6", "z-score": -0.687}
{"sequence": "GGAUCAACUGGUGACACAGTT against Preb", "z-score": -0.00996}
{"sequence": "GGCAUUUACUUACUGUUCATT against Slc39a10", "z-score": -0.331}
{"sequence": "GUUCCUGUUCCACUACUGCTT against Sts", "z-score": "-2.32 (active)"}
{"sequence": "GGACCUGGUUCAGGUAUCATT against Col6a3", "z-score": "-2.17 (active)"}
{"sequence": "GCAACGCAACAGCAUUCCUTT against Psmg1", "z-score": 1.34}
{"sequence": "CCUUACCAAUGUUCAUUUATT against Skint7", "z-score": -0.32}
{"sequence": "GGCUCCAAAUCAAACUCUATT against Eif4e3", "z-score": "2.19 (active)"}
{"sequence": "GGUGACAGAUUCUUUGAGGTT against Tti2", "z-score": 0.704}
{"sequence": "GGCUGAUUCAUUUGGGAACTT against Olfr9", "z-score": 0.805}
{"sequence": "GGUUGCCAAUGACACUCGGTT against Trak2", "z-score": -0.342}
{"sequence": "GGCACAUCACUGCUUACCUTT against Rce1", "z-score": -1.73}
{"sequence": "GGGCCCGAUGAAGCAAAAATT against Hnrnpr", "z-score": -1.49}
{"sequence": "GGGAUUCACUCUUCUUUAGTT against Sebox", "z-score": 1.97}
{"sequence": "GGCUCUGUUUAUCCUGGAGTT against Pcdha7", "z-score": -0.0385}
{"sequence": "GGAGCGCGUGAAACUGUCUTT against Fbxw4", "z-score": -0.752}
{"sequence": "GGUGUCCAGUUCAUCCAGGTT against Vxn", "z-score": 1.15}
{"sequence": "GGUAUCUACCAGUACGAGATT against Izumo4", "z-score": -1.59}
{"sequence": "CGCAGACAGAGACAACCUGTT against Casp6", "z-score": -0.73}
{"sequence": "GCCUUUACACUAAUGAUAATT against Cilp", "z-score": 0.455}
{"sequence": "GGCAGUACAACUGGUCUACTT against 0610040J01Rik", "z-score": "2.21 (active)"}
{"sequence": "GGAGAAUAAAACUUCCAGATT against Urod", "z-score": -0.436}
{"sequence": "GGAAUCAGCUAAUGAUUUCTT against Tyw1", "z-score": 0.819}
{"sequence": "GCAUUUCACCGUCAUGAACTT against Ttll12", "z-score": "-2.55 (active)"}
{"sequence": "GGAGGUGACUAUCAUUUUUTT against Gng4", "z-score": -0.498}
{"sequence": "CCAAGCAUUAUGAGAUGCUTT against Sec23b", "z-score": 0.749}
{"sequence": "GGAAAUCCUUGACUACAUUTT against Cyp2b19", "z-score": 0.31}
{"sequence": "GCUCUAUGGAUCCUUGGAGTT against Zfp574", "z-score": 0.772}
{"sequence": "GGACAUUUUCUUUGGAAAATT against Ccnl1", "z-score": 0.194}
{"sequence": "GGUAUUUAUGAAGCACACATT against Clcn3", "z-score": 0.451}
{"sequence": "CCCACCUUACAUAUAUUGATT against Srr", "z-score": 0.25}
{"sequence": "GCAGCUUCAAGAGAGCCAUTT against Rhbdl1", "z-score": -0.604}
{"sequence": "GGGCAACCCACAAUAAAAATT against B9d1", "z-score": -1.66}
{"sequence": "CCAGUGUUUGACUUGACCATT against Dpysl3", "z-score": 0.228}
{"sequence": "GGUGGAGGAUUUUUCAGAUTT against Hs6st2", "z-score": "2.42 (active)"}
{"sequence": "GGCAUUGAUCACUGACAGCTT against 9530077C05Rik", "z-score": 0.827}
{"sequence": "GGCUUUGGUCAAGGAGAAGTT against Pias4", "z-score": -1.32}
{"sequence": "GGAUAUCGAGGAGAUGAUCTT against Aoc3", "z-score": "-2.17 (active)"}
{"sequence": "GGUUGCAUCACAGCGUAUATT against Phlpp1", "z-score": 0.759}
{"sequence": "GGUCAUAGGUACGUAUCCGTT against Siglech", "z-score": -0.465}
{"sequence": "GGAGCUUGAUUCGAAGCCUTT against Bik", "z-score": -0.364}
